This is part of a sample that, as a whole, favours compounds with a hit. Of some 83,000 tested, about 20% had one in any assay.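 Percent growth is the endpoint: 0 to 100 indicates growth inhibition (40 means 60% inhibition), 0 means no net growth, and negative values indicate cell death.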 Unmarked numbers belong to inactive results. Calls of active or inactive are those of the source. The calls were made as follows: active = growth percent below 10; inactive = the rest.

Test in all cases: NCI-60 one-dose screen, 48 h (100 = growth as untreated, 0 = no growth, -100 = all killed)
Common to all, as to settings: 10 µM unless noted

The test system of experiment [1] is SR leukemia.
The subject of experiment [2] is RPMI-8226 leukemia.
The test system of experiment [3] is OVCAR-8 ovarian.
The test system of experiment [4] is OVCAR-5 ovarian.
The test system of experiment [5] is OVCAR-4 ovarian.
For experiment [6], the system named is SK-OV-3 ovarian.
For experiment [7], the system named is IGROV1 ovarian.
Experiment [8] has as its system OVCAR-3 ovarian.
Experiment [9] relates to HS 578T breast.
Experiment [10] has as its system NCI/ADR-RES ovarian.
For experiment [11], the system named is T-47D breast.
For experiment [12], the system named is BT-549 breast.
Experiment [13] concerns MDA-MB-435 melanoma.
Experiment [14] deals with SW-620 colon.
For experiment [15], the system named is MCF7 breast.
Experiment [16] relates to HCT-116 colon.
Experiment [17] relates to HCC-2998 colon.
The subject of experiment [18] is KM12 colon.
Experiment [19] has as its system MDA-MB-468 breast.

Consider `O=C(COc1ccc(NC(=O)Nc2ccc(Cl)c(Cl)c2)cc1)N=Nc1c(O)[nH]c2ccc(Br)cc12`, for which the growth in experiment [1] is 3.18% (active); in experiment [2], 3.61% (active); in experiment [3] it was -59.9% (active); in experiment [4], -44.5% (active); in experiment [5], -27% (active); in experiment [6], -43.3% (active). The growth in experiment [7] was -51% (active); in experiment [8] it was -76.4% (active); in experiment [9], -5.94% (active); in experiment [10], 82.4%; in experiment [11], -26.4% (active); in experiment [12], -71.5% (active). For the same compound, the growth in [13] is -51.3% (active); in experiment [14], -21.2% (active); in experiment [15], -1.82% (active); in experiment [16] it was -60.6% (active); in experiment [17], -67.3% (active); in [18], -87.2% (active). For the same compound, the growth in experiment [19] is -75% (active).

For `CCCCc1c(Nn2cnnn2)no[n+]1[O-]`, the growth in experiment [1] was 36.9%; in [2] it was 45.8%; in [3], 42.1%; in experiment [4], 83.2%; in experiment [5] it was 55%; in [6], 88.8%. For the same compound, the growth in experiment [7] was 35.8%; in experiment [8], 51.4%; in experiment [9], 58.6%; in experiment [10], 58.2%; in experiment [11], 51.5%; in experiment [12], 49.4%. Further, the growth in experiment [13] is 46.5%; in [14] it was 57.6%; in [15], 24.5%; in [16] it was 38.2%; in experiment [17], 78.8%; in experiment [18], 61.7%. In addition, the growth in experiment [19] was 49.3%.

Regarding `CC1(c2cc3cc(Cl)ccc3oc2=O)NC(=O)c2c(/C=C/C(=O)OC3CC4CCC3(C)C4(C)C)cccc2N1` (stereo not drawn), the growth in experiment [1] is 42.2%; in experiment [2], 22%; in experiment [3] it was 70.4%; in experiment [4], 80.6%; in experiment [5], 54.4%; in [6], 66.1%. Besides, the growth is 76.1% in [7]; 69% in experiment [8]; 72.8% in [9]; 64% in experiment [10]; 24.4% in [11]; 59.3% in [12]. In addition, the growth in experiment [13] is 81%; in experiment [14] it was 73%; in experiment [15] it was 37.4%; in experiment [16] it was 40.4%; in [17] it was 82.6%; in experiment [18] it was 64.8%. For the same compound, the growth in experiment [19] was -6.79% (active).

As for `COC1=C[C@]23CCC(=O)N2CCc2cc4c(cc2[C@@H]3[C@@H]1OC(=O)[C@H](C)O)OCO4`, the growth in experiment [1] is -11.9% (active); in experiment [2], -17.9% (active); in [3] it was 29.1%; in experiment [4] it was 46.4%; in [5], 13.1%; in experiment [6], 23.5%. Moreover, the growth is 20% in experiment [7]; -2.32% (active) in experiment [8]; 53.9% in [9]; 74.6% in experiment [10]; 42.4% in [11]; 2.51% (active) in experiment [12]. Also, the growth is 34.6% in [13]; 13.6% in experiment [14]; -5.57% (active) in experiment [15]; 1.88% (active) in experiment [16]; -29.9% (active) in experiment [17]; 18.9% in [18]. Besides, the growth in experiment [19] was -17% (active).

Turning to `CN(C)c1nc(NCCNS(=O)(=O)c2ccc(C(=O)/C=C/c3ccc(F)cc3)cc2)nc(Nc2ccc(F)cc2)n1`, the growth in experiment [1] is -34.5% (active); in [2], -15.4% (active); in experiment [3], -96.2% (active); in experiment [4], -97.4% (active); in experiment [5] it was -82% (active); in [6], -0.953% (active). In addition, the growth in [7] is -84.6% (active); in experiment [8], -97.4% (active); in experiment [9] it was -11.3% (active); in [10] it was -91.6% (active); in [11] it was -42.1% (active); in experiment [12] it was -88.7% (active). The growth in experiment [13] was -92.6% (active); in [14] it was -95.3% (active); in [15] it was -82.8% (active); in experiment [16], -86.8% (active); in experiment [17], -95.9% (active); in experiment [18], -93.6% (active). For the same compound, in experiment [19], the growth was -82.8% (active).

In the case of `Cc1ccc(C2=NN(c3nc(-c4cc5ccccc5oc4=O)cs3)C(c3ccc(C)cc3)C2)cc1` (stereo not drawn), the growth in experiment [1] was 102%; in [2], 98.6%; in experiment [3], 106%; in experiment [4], 126%; in experiment [5], 99.1%; in experiment [6], 80.3%. For the same compound, the growth in [7] is 104%; in [8] it was 109%; in [9] it was 101%; in experiment [10], 101%; in experiment [11] it was 91.8%; in experiment [12] it was 120%. Moreover, the growth is 107% in experiment [13]; 105% in [14]; 63.4% in experiment [15]; 110% in experiment [16]; 118% in experiment [17]; 106% in [18]. Also, in experiment [19], the growth is 78.2%.

Take `Cc1ccccc1[C@H]1C(C(=O)c2ccc(Cl)cc2)C2(N[C@@H]1c1ccccc1)C(=O)Nc1ccccc12` (stereo partly drawn): the growth in experiment [1] is -17.1% (active); in [2], -24.2% (active); in experiment [3] it was -67.9% (active); in experiment [4], -46.6% (active); in [5], 8.21% (active); in [6], -3.38% (active). Besides, the growth in [7] was 5.88% (active); in [8] it was -58.4% (active); in [9] it was -28.8% (active); in experiment [10], -68.2% (active); in [11], 4.15% (active); in [12], -66% (active). Besides, the growth was -62.2% (active) in experiment [13]; 0.765% (active) in [14]; -31.7% (active) in experiment [15]; -84% (active) in experiment [16]; -41.1% (active) in experiment [17]; -30.8% (active) in [18]. For the same compound, the growth in experiment [19] is -25.6% (active).

The record behind these values is PubChem BioAssay (NCI).
